The values below come from PubChem BioAssay (Tox21).

Records with an inconclusive call do not appear. Activity calls are given as the source filed them. The call rests on the fitted dose curve; in most records, active means well fitted activation curve with a large enough effect in the repeat runs; inconclusive means weak or mixed curves; inactive means flat fitted curve, though single readings scatter. Non-standard residues stand in square brackets, D forms with d. Residues, ends and D or L forms follow the SMILES beside them. pGlu = O=C1CC[C@@H](C(=O)O)N1; Thz = O=C(O)[C@@H]1CSCN1
On the % scale 0 is the no-effect control and ±100 the full control effect; potency means the concentration at half of the fitted maximal effect.

For this assay, the target named is Nuclear receptor subfamily 1 group I member 2 (Homo sapiens) (UniProt O75469). In words: Human pregnane X receptor (PXR) activation by small molecules, qHTS assay (AID 1346985). Further: nearly all actives have a fitted effect of over 40% in size. As to conditions: DPX-2 HepG2 CYP3A4-luciferase, 24 h; series mostly up to 38.3 µM; activation: at the top concentration. The text has this:
National Center for Advancing Translational Sciences [NCATS]
NIH Chemical Genomics Center [NCGC]
U.S. Environmental Protection Agency [EPA]
National Institutes of Environmental Health Sciences [NIEHS]
National Toxicology Program [NTP]
The Pregnane X receptor (PXR), a ligand activated nuclear receptor plays a critical role in the regulation of genes involved in drug metabolism and transporters. Activation of PXR may be involved in the unwanted adverse drug-drug interactions. […] Therefore, identification of compounds with the potential for PXR activation can be of importance in improving the efficacy of drugs with less toxicity and avoiding drug-drug interactions.
DPX-2 (Puracyp, Inc.) cell lines, used for screening against human PXR activation has HepG2 cells co-transfected with a PXR response element and a luciferase construct containing CYP3A4 promoter. Increase in luciferase activity can be used to identify the compounds that activate the PXR pathway.
DPX-2 cells were dispensed at 2,000 cells per well in 5uL of assay medium into white, solid-bottom 1536-well plates using a Multidrop Combi dispenser (Thermo Scientific). The assay plates were incubated at 37C for 5hr before transferring 23nL of test compounds dissolved in DMSO and positive control via Pintool station (Wako). The assay plates were incubated at 37C for 24hr. Then 5ul One-Glo assay reagent (Promega) was added to each plate by a Flying Reagent Dispenser (FRD, Aurora Discovery) and following 30 min incubation at room temperature, luciferase activity was quantified on a ViewLux plate reader (Perkin Elmer).
`Nc1ncnc2c1ncn2[C@@H]1O[C@H](COP(=O)(O)OP(=O)(O)OP(=O)(O)O)[C@@H](O)[C@H]1O`: the “activation” value is -0.355% (inactive). On to `CCCCCc1ccc(C)cc1O`, for which the “activation” value is 6.71% (inactive). Turning to `O=C1NCCN1c1ncc([N+](=O)[O-])s1`, the “activation” value is -0.367% [at 17.1 µM] (inactive). On to `COc1cc(C)c(/C=C/C(C)=C/C=C/C(C)=C/C(=O)O)c(C)c1C`, for which the “activation” value is 13.2% (inactive). In the case of `CN[C@@H]1[C@H](O[C@H]2[C@H](O[C@H]3[C@H](O)[C@@H](O)[C@H](N=C(N)N)[C@@H](O)[C@@H]3N=C(N)N)O[C@@H](C)[C@]2(O)CO)O[C@@H](CO)[C@H](O)[C@H]1O`, the “activation” value was 7.37% (inactive).

Consider `O=[n+]1ccn([O-])c2ccccc21`, for which the “activation” value is 2.99% (inactive). Turning to `O=C1CC[C@@H](C(=O)N2CSC[C@H]2C(=O)O)N1` ([pGlu]-[Thz]-OH), the “activation” value was -5.28% (inactive). In the case of `CO[C@H]1C[C@@H]2CC[C@@H](C)[C@@](O)(O2)C(=O)C(=O)N2CCCC[C@H]2C(=O)O[C@H]([C@H](C)C[C@@H]2CC[C@@H](OC(=O)C(C)(CO)CO)[C@H](OC)C2)CC(=O)[C@H](C)/C=C(\C)[C@@H](O)[C@@H](OC)C(=O)[C@H](C)C[C@H](C)/C=C/C=C/C=C/1C`, the “activation” value was -7.23% (inactive). As for `CCCCC(=O)O[C@H]1CC[C@H]2[C@@H]3CCc4cc(O)ccc4[C@H]3CC[C@]12C`, the “activation” value is 20% (inactive). As for `COc1ccc(CC2c3cc(OC)c(OC)cc3CC[N+]2(C)CCC(=O)OCCCCCOC(=O)CC[N+]2(C)CCc3cc(OC)c(OC)cc3C2Cc2ccc(OC)c(OC)c2)cc1OC` (stereo not given), the “activation” value is -7.91% [at 17.1 µM] (inactive). As to `CCCCCCCCCCCCCCCCOCCOCCOCCOCCOCCOCCOCCOCCOCCOCCOCCOCCOCCOCCOCCOCCOCCOCCOCCOCCO`, the “activation” value is -7.05% (inactive).

Regarding `CCC(C)[C@@H](N)C(=O)O` (stereo not given in full), the “activation” value was 0.0604% (inactive).

For the compound `COc1ccc(C2(C#N)CCC(C(=O)O)CC2)cc1OC1CCCC1` (stereo not given), the “activation” value was 0.726% (inactive).

With `CN(C)c1ccc(C(=C2C=CC(=[N+](C)C)C=C2)c2c(O)c(S(=O)(=O)[O-])cc3cc(S(=O)(=O)O)ccc23)cc1`, the “activation” value was -3.29% (inactive). On the same count and under the same terms, the same measure for `CCCCC/C=C\C/C=C\C/C=C\CCCCC(=O)O`: 4.75% (inactive); for `COc1ccc(C[C@@H](C)NC[C@H](O)c2ccc(O)c(NC=O)c2)cc1`: 4.04% (inactive). As for `C=C[C@]1(C)C[C@@H](OC(=O)CSCCN(CC)CC)[C@]2(C)[C@H](C)CC[C@]3(CCC(=O)[C@H]32)[C@@H](C)[C@@H]1O`, the Potency was 15.8 µM (active). Consider `CCOC(=O)c1c[nH]c2cc(OCC(C)C)c(OCC(C)C)cc2c1=O`, for which the “activation” value was 2.34% (inactive).

Take `CN(C)C(=O)CCSC(SCCC(=O)O)c1cccc(/C=C/c2ccc3ccc(Cl)cc3n2)c1` (stereo not given): the Potency is 8.91 µM (active). As to `CC(=O)N[C@@H](C=O)[C@@H](O)[C@H](O)[C@H](O)CO`, the “activation” value is -10% (inactive). In the case of `O=C1CCC(=O)N1CO`, the “activation” value is -5.31% (inactive). The same measure, in the same setting: under `COc1ccc(-c2noc(CC(=O)O)c2-c2ccc(OC)cc2)cc1` stands -2.09% (inactive); under `O=C(Nc1ccc(O)cc1)c1ccccc1O`, 6.86% (inactive); under `NCCCC[C@H](N)C(=O)O`, -9.56% (inactive). Take `O=C(CO)[C@@H](O)[C@H](O)[C@@H](O)C(=O)O`: the “activation” value is -2.77% (inactive). Same read-out and setting: the same measure for `O=C(O)c1cc(O)c2c(c1)[O][Bi][O]2`: -13.2% (inactive); for `c1ccc2cc(C3=NCCN3)ccc2c1`: 24.6% (inactive); for `Nc1ncnc2c1ncn2CCOCP(=O)(O)O`: 3.79% (inactive). `CC(C)C(=O)OCC(=O)[C@@]12O[C@H](C3CCCCC3)O[C@@H]1C[C@H]1[C@@H]3CCC4=CC(=O)C=C[C@]4(C)[C@H]3[C@@H](O)C[C@@]12C`: the Potency is 0.631 µM (active). `COC(F)(F)C(Cl)Cl`: the “activation” value was -11.7% (inactive). Regarding `CC(C)CCC[C@@H](C)[C@H]1CC(=O)C2=C3CC[C@H]4C[C@@H](O)CC[C@]4(C)[C@H]3CC[C@@]21C`, the “activation” value was 15.3% (inactive). Still for that read-out and setting: under `CC(=O)c1ccc2c(c1)N(CCCN1CCN(CCO)CC1)c1ccccc1S2` stands 21.1% (inactive); under `C#C[C@]1(O)CC[C@H]2[C@@H]3CCC4=C(CCC(=O)C4)[C@H]3CC[C@@]21C`, 9.83% [at 17.1 µM] (inactive); under `CCCCC(C)(O)C/C=C/[C@H]1[C@H](O)CC(=O)[C@@H]1CCCCCCC(=O)OC` (stereo not given in full), 6.84% (inactive). On to `C[C@H]1[C@@H](OC(=O)CCC(=O)O)O[C@@H]2OC3(C)CC[C@H]4[C@H](C)CC[C@@H]1[C@@]24OO3`, for which the “activation” value is 27.9% (inactive). For the compound `Cc1ccc(S(=O)(=O)NC(=O)N[C@@H](C)Cc2ccccc2)cc1`, the “activation” value is 20.4% (inactive).

In the case of `CC1=C(/C=C/C(C)=C/C=C/C(C)=C/C(=O)Oc2c(C)c(C)c3c(c2C)CC[C@@](C)(CCC[C@H](C)CCC[C@H](C)CCCC(C)C)O3)C(C)(C)CCC1`, the “activation” value was 17.7% (inactive).

For `NC(=O)c1ccc[n+]([C@@H]2O[C@H](COP(=O)([O-])OP(=O)(O)OC[C@H]3O[C@@H](n4cnc5c(N)ncnc54)[C@H](O)[C@@H]3O)[C@@H](O)[C@H]2O)c1`, the “activation” value was 13.1% [at 17.1 µM] (inactive). In the case of `C[C@H](CCCC(C)(C)O)[C@H]1CC[C@H]2[C@@H]3CC=C4C[C@@H](O)CC[C@]4(C)[C@H]3CC[C@]12C`, the “activation” value is 15.8% (inactive). Turning to `CCC[C@@H]1C[C@@H](C(=O)N[C@@H]([C@H]2O[C@H](SC)[C@H](O)[C@@H](O)[C@H]2O)[C@H](C)Cl)N(C)C1`, the “activation” value is 9.76% (inactive).
